Reference: PubChem BioAssay (NCI)
This is part of a sample that, as a whole, favours compounds with a hit. Of some 83,000 tested, about 20% had one in any assay.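 Growth was measured after 48 h exposure to one concentration of compound in 96-well plates. Values under 10 count as active.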 Values without a mark were called inactive. The source made the active and inactive calls.

Test system: NCI/ADR-RES ovarian
Assay: NCI-60 one-dose screen, 48 h (100 = growth as untreated, 0 = no growth, -100 = all killed)
Settings: 10 µM unless noted

**Q.** For `COc1ccc(C2C3CCc4ccccc4C3=NN2C(=O)c2cc(OC)c(OC)c(OC)c2)cc1O` (stereo not drawn), which growth is on record?
**A.** 102%

**Q.** With `CC(C)COC(=O)NC(C)(C)C` as the compound, how does the growth read?
**A.** 106%

**Q.** Which growth does the source give for `Cn1c(=O)c2[nH]c(Cc3ccc4c(c3)OCO4)nc2n(C)c1=O` here?
**A.** 107%

**Q.** With `Cc1ccccc1N1C(c2ccccc2)=NNC12C=CC(=O)c1c(O)cccc12` (stereo not drawn) as the compound, how does the growth read?
**A.** 72.5%

**Q.** `C=C1NC(=O)C(C(C)CC)NC(=O)C2CSCC(NC(=O)CCC(=O)O)C(=O)NC(Cc3ccccc3)C(=O)NC(C)C(=O)NC(CC(C)CC)C(=O)NC(C(=O)NC(Cc3ccccc3)C(=O)N3CCCC3C(=O)N2)C(C)OC(=O)C(CO)NC(=O)C(C(O)COC)N(C)C(=O)C(C(C)C)NC(=O)C(CC(C)CC)NC1=O` (stereo not drawn) was tested. Which growth did it give?
**A.** 9.55% [6 µM] (active)

**Q.** Which growth does the source give for `Cc1nc2c(-c3cnc(N)nc3)nc(N3CCOCC3)nc2n1C(C)C` here?
**A.** -5.49% (active)

**Q.** `C=CC[C@]1(O)CC[C@H]2[C@@H]3CCc4cc(O)ccc4[C@H]3CC[C@@]21C` was tested. Which growth did it give?
**A.** 87.5%

**Q.** Which growth does the source give for `COS(=O)(=O)CCN(CCOS(C)(=O)=O)S(C)(=O)=O` here?
**A.** 105%

**Q.** `CCOP(=O)(O)OP(=O)(O)OCC` was tested. Which growth did it give?
**A.** 105%

**Q.** How did the growth turn out when `NC(N)=N/N=C\c1ccc(OCc2ccccc2)cc1` was run?
**A.** 80%

**Q.** Which growth does the source give for `NC(N)=N/N=C\c1cccc(OCc2ccccc2)c1` here?
**A.** 76.5%

**Q.** With `CS(=O)(=O)Nc1cc(-c2cc3ncc(C#N)c(Nc4ccc(Oc5ccccc5)c(Cl)c4)c3s2)cnc1Cl` as the compound, how does the growth read?
**A.** 72.2%

**Q.** `CC(=O)[C@H]1CC[C@H]2[C@@H]3CC[C@H]4CC=CC[C@]4(C)[C@H]3CC[C@]12C` was tested. Which growth did it give?
**A.** 98.9%
